Screening results: PubChem, several laboratories
NOD2-RIPK2 inh – blocks binding of human NOD2 to RIPK2; inhibition, % at 4.98 µM; CHO BLA complementation NOD2-RIPK2, CCF4 ratio; O43353; actives 0.38% (n = 360,000); in the data active = inhibition above about 21%;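 note: 0% = vehicle only and 100% = reference blocker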
TLR4 MyD88 comp – inhibitors of human TLR4-MyD88 binding | inhibition, % at 8.4 µM | O00206+Q99836 | HeLa CL3-4 TLR4/MyD88 BLA complementation, FRET ratio | actives 0.18% (n = 200,000); in the data active = inhibition above about 25%;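 note: 0% = vehicle and 100% = reference inhibitor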
TLR9-MyD88 block – inhibitors of human TLR9-MyD88 binding; Q9NR96+Q99836; CHO BLA complementation TLR9-MyD88, CCF4 FRET ratio; inhibition, % at 4.98 µM; actives 0.21% (n = 340,000);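 active = inhibition above the mean over all tested compounds plus 3 SD, cut at about 21% in these data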;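 note: 0% = DMSO only wells and 100% = clavulanate BLA inhibitor control wells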
Myeloid diff 2 – myeloid differentiation induction; ER-HoxA9 myeloid progenitors, lysozyme-GFP differentiation, flow cytometry; calls only at 10 µM; actives 1% (n = 360,000);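 active = normalized GFP-positive differentiation at or above the plate's own cutoff, the solvent-only control mean plus 3 SD; inconclusive = no clear call, values can overlap the other calls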;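 note: cells exposed to compound for four days before flow analysis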
ABCB6 inh 2 – blocks the human ABCB6 transporter; actives 0.19% (n = 360,000); K562-ABCB6 porphyrin accumulation, flow cytometry, 1 h; stronger effect = lower value; fluorescence ratio to DMSO, % at 10 µM; Q9NP58;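 active = fluorescence ratio to DMSO below 75%, the collection mean minus 3 SD; inconclusive = too few cells collected in the well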;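 note: signal is porphyrin accumulated inside mitochondria; 100% equals median channel fluorescence of DMSO control wells; lower ratio means ABCB6 inhibition with less porphyrin fluorescence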
Target sequence (Q9NP58 whole entry, looked up): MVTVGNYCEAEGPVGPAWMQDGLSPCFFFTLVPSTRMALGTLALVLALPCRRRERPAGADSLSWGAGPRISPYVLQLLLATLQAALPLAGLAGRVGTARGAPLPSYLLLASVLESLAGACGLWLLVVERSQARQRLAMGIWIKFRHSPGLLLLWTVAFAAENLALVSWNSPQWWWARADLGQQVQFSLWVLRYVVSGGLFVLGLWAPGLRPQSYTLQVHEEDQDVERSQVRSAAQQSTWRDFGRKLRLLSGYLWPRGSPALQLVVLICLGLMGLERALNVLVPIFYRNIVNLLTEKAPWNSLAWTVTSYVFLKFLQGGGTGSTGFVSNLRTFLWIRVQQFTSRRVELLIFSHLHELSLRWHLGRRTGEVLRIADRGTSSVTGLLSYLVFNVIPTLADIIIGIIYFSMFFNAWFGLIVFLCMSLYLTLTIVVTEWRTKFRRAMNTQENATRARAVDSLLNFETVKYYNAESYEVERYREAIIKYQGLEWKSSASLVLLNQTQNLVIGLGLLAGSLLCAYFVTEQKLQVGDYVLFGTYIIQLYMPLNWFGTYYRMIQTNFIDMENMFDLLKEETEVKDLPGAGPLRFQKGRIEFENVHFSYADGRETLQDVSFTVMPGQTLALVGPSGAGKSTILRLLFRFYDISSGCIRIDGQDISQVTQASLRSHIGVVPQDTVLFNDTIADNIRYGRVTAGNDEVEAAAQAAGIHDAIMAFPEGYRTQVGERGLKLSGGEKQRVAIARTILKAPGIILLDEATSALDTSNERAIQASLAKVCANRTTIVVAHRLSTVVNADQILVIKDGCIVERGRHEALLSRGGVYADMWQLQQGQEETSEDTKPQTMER
* = called active by the depositor; i = inactive; ? = inconclusive; nt = no result shown; + = active, no number. This is a sample that favours compounds with a hit; in the whole collection about 1.7% have one here.

SMILES	NOD2-RIPK2 inh	TLR4 MyD88 comp	TLR9-MyD88 block	Myeloid diff 2	ABCB6 inh 2
CC(C)NC(=O)CCc1nc2cccnc2n1-c1ccccc1	4.1	nt	-1.9	i	110.0
CC(C)(C)c1ccc(C(=O)N/C(=C\c2cccc([N+](=O)[O-])c2)C(=O)Nc2cccc(C(=O)O)c2)cc1	-5.5	nt	6.1	i	100.0
Cc1cc(NC(=O)CSc2c(C)[nH]c3ccccc23)no1	4.2	-11.0	6.1	+	99.0
S=C(NCCN(C1CCCCC1)C1CCCC1)Nc1cccc(Cl)c1	-4.2	nt	2.2	+	96.0
Cc1ccc(NC(=O)CN(C)C(=O)COC(=O)COc2ccc(C#N)cc2)cc1	6.1	nt	8.2	i	94.0
COc1ccc(C(=O)C2CCCN(C(=O)c3c4c(nn3C)CCCC4)C2)cc1F (centres undefined)	-8.8	-0.5	-0.3	+	136.0
Cc1ccnc(NC(=O)CCC(=O)N(CC(=O)NCc2ccccc2)Cc2ccc(F)cc2)c1	3.3	nt	-1.9	+	97.0
CN1/C(=C/C(=O)CSc2ccccc2C(=O)O)C(C)(C)c2ccccc21	-7.8	nt	4.7	+	339.0
CCCCn1c(=O)c2ccccc2c2ccccc2c1=O	7.4	-4.2	-0.7	i	94.0
COc1ccccc1CCC(=O)Nc1ccc(C)cc1Cl	3.5	-2.7	-7.5	i	97.0
CCc1ccc(OCC(=O)N/N=C\c2ccco2)c([N+](=O)[O-])c1	-18.9	-2.3	1.5	i	99.0
Cc1ncsc1CCSc1n[nH]c(=O)n1-c1ccccc1	-5.3	-3.8	6.4	i	95.0
CCN1C(=O)/C(=C/C=C2/Sc3ccc4ccccc4c3N2CCO)SC1=S	-3.3	15.7	-10.8	+	438.0
O=C1/C(=C/c2ccco2)Oc2c1ccc(O)c2CN1CCCCC1	4.0	7.2	-3.8	i	96.0
CCCCN(C(=O)C1CCN(C(=O)c2ccccc2C)CC1)c1c(N)n(CCCC)c(=O)[nH]c1=O	1.1	nt	-9.4	+	92.0
COc1ccc(OC)c2cc3ccccc3cc12	-15.8	nt	-7.0	+	110.0
O=c1nc(Nc2ccc(OCc3ccccc3)cc2)sc2ncccc12	9.8	3.3	1.5	+	95.0
N#CC(c1ccccc1)c1ccc([N+](=O)[O-])cc1 (centres undefined)	7.6	nt	nt	i	95.0
CCC(C)N1C(=O)/C(=C/c2c(NCCCOC(C)C)nc3c(C)cccn3c2=O)SC1=S (centres undefined)	-1.8	21.8	-4.2	+	i
COc1cccc(-c2nnc(SCC(=O)Nc3ccc(OC)c(OC)c3)n2N)c1	-1.1	-5.6	3.3	+	96.0
CCOc1ccc(NC(=O)C2C3C=CC4(O3)C2C(=O)N(Cc2cccnc2)C4C(=O)NC2CCCCC2)cc1 (centres undefined)	3.0	nt	-1.8	i	101.0
Nc1sccc1C(=O)NCc1ccccc1	8.4	nt	nt	+	nt
O=C(CN1C(=O)COc2ccc(Cl)cc21)Nc1ccc2c(c1)OCCO2	-5.2	-4.0	2.5	+	89.0
COc1ccc(-c2noc(CCC(=O)N3CCN(c4cccc(OC)c4)CC3)n2)cc1	-5.1	nt	-12.2	i	94.0
Cc1cc(-c2ccccc2)nc2cc(C(N)=O)nn12	-0.1	-0.9	-5.1	i	6.0*
SMILES	NOD2-RIPK2 inh	TLR4 MyD88 comp	TLR9-MyD88 block	Myeloid diff 2	ABCB6 inh 2
Nc1ccc(-c2c3ccc(=O)cc-3oc3cc(O)ccc23)cc1C(=O)O	5.3	nt	5.8	+	104.0
C#CCOCCOCCOCCNc1nc(N2CCN(C(=O)CCCCCCCCCCNC(=O)Cn3cc(C[C@@H](C)O)nn3)CC2)nc(N2CCN(C(=O)CCCCCCCCCCNC(=O)[C@@H](CCSC)n3cc(CCO)nn3)CC2)n1	-3.8	nt	2.4	+	87.0
O=c1c(-c2nc3ccccc3s2)cccn1Cc1ccccc1	-6.4	-36.1	-30.6	+	97.0
Cc1ccccc1NC(=O)c1ccco1	-4.3	nt	3.7	i	97.0
O=C(NC1CCCC1)c1nc2c(nnn2Cc2ccccc2Cl)c(=O)[nH]1	3.5	4.9	-6.9	i	104.0
CCc1ccc(-c2cc(C(F)(F)F)n3nc(C(=O)Nc4c(C)nn(Cc5ccccc5C)c4C)cc3n2)s1	-11.0	13.4	-18.6	+	112.0
COc1ccc(CNC(=O)C2CCN(c3cc(C(=O)Nc4cccc(OC)c4)ccn3)CC2)cc1	-1.5	nt	-5.1	i	96.0
CC(C)CN(C(=O)COC(=O)C12CC3CC(CC(O)(C3)C1)C2)c1c(N)n(Cc2ccccc2)c(=O)[nH]c1=O	3.9	nt	2.6	i	100.0
Cc1ccc(C(=O)NC(C)c2nnc(SCC(=O)NC3CCCC3)n2C)cc1 (centres undefined)	-12.0	nt	-5.3	i	92.0
CCN(CC)c1c([N+](=O)[O-])c(=O)n(CC)c2ccccc12	-17.7	nt	nt	i	99.0
CC[C@]12c3[nH]c4cc(-c5ccco5)ccc4c3CCN1C(=O)[C@@H](CC(=O)NCCCn1ccnc1)C[C@@H]2C(=O)N1CCN(C(=O)C2CC2)CC1	-6.0	nt	-3.8	+	99.0
NC(=O)C1=C[C@@H](c2coc3ccccc3c2=O)C[C@@H](OCCCCO)O1	-15.0	7.3	-3.2	i	99.0
COc1cc2c(cc1OC)C1=C(C#N)CC/C(=N\S(=O)(=O)c3cccc(Cl)c3)N1CC2	-22.5	-6.2	-5.5	i	73.0*
CN(C)N1C(=O)/C(=C/c2ccco2)SC1=Nc1ccccc1	-9.7	nt	-3.8	i	93.0
CC(NC(=S)NCCc1ccccc1)C(c1cccs1)N1CCN(Cc2ccccc2)CC1 (centres undefined)	-14.9	2.9	0.9	i	99.0
Cn1cccc1/C=C1\SC(=Nc2ccccc2)NC1=O	5.8	nt	-1.7	?	102.0
CCOc1ccc(S(=O)(=O)N2CCN=C2c2ccccc2)cc1	-11.0	nt	5.9	i	103.0
CC(=O)c1cccc(-c2ccnc3c2CC(C(=O)Nc2ccccc2)O3)c1 (centres undefined)	-2.5	nt	nt	i	95.0
O=c1ccc2c(-c3ccccc3)c3ccc(O)cc3oc-2c1	0.7	nt	-2.2	+	279.0
